Hits are enriched below; roughly 0.9% of the tested compounds scored in any of these assays.
SRC3 TRFRET art – counter-screen for PPARgamma SRC-3 recruitment agonists: TR-FRET artefact | PPARgamma/SRC-3 format; stronger effect = higher value | 99,000 compounds, 0.39% hits | TR-FRET ratio at 8 µM
PPARg SRC-1 ag – agonists of human PPARgamma SRC-1 coactivator recruitment. P37231. 200,000 compounds, 0.41% hits. activation, % at 8 µM. PPARgamma-SRC-1 coactivator recruitment biochemical assay; in the data active = activation above about 19%;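 note: 0% = DMSO and 100% = reference agonist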
PPARg SRC2 recr – promotes SRC-2 coactivator recruitment by human PPARgamma | P37231 | PPARgamma LBD-SRC-2 recruitment, biochemical | activation, % at 8 µM | 200,000 compounds, 0.34% hits | AID 1032; in the data active = activation above about 22%;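 note: 0% = vehicle and 100% = reference agonist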
PPARg SRC3 recr – agonists of human PPARgamma SRC-3 coactivator recruitment; P37231; biochemical PPARgamma/SRC-3 coactivator recruitment assay; activation, % at 8 µM; 200,000 compounds, 0.26% hits; AID 731; in the data active = activation above about 23%;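 note: 0% = DMSO and 100% = reference agonist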
SRC1 TRFRET art – TR-FRET artefact, counter-screen to PPARgamma/SRC-1 agonist assay; AID 1051; 99,000 compounds, 0.34% hits; TR-FRET ratio at 8 µM; TR-FRET detection artefact counter-screen, emission ratio; stronger effect = higher value; in the data active = TR-FRET ratio above about 2300
SRC2 TRFRET art – counter-screen for PPARgamma SRC-2 recruitment agonists: TR-FRET artefact; stronger effect = higher value; TR-FRET ratio at 8 µM; 200,000 compounds, 0.4% hits; AID 1049
PPARg SRC2 conf – human PPARgamma SRC-2 recruitment agonism, confirmation. shares compounds with PPARg SRC3 recr. biochemical SRC-2 recruitment by PPARgamma. activation, % at 8 µM. 790 compounds, 52% hits; in the data active = activation above about 22%;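 note: 0% = vehicle alone and 100% = reference agonist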
PPARg SRC1 ag – human PPARgamma SRC-1 recruitment agonism, confirmation; shares compounds with PPARg SRC3 recr; PPARgamma–SRC-1 coactivator recruitment biochemical assay; activation, % at 8 µM; 790 compounds, 43% hits; AID 1300; in the data active = activation above about 20%;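 note: 0% = vehicle wells and 100% = reference agonist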
PPARg SRC3 ag – human PPARgamma SRC-3 recruitment agonism, confirmation. 790 compounds, 29% hits. AID 1301. biochemical PPARgamma-SRC-3 coactivator recruitment, agonist mode. activation, % at 8 µM. shares compounds with PPARg SRC3 recr; in the data active = activation above about 24%;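 note: 0% = vehicle wells and 100% = reference agonist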
* marks the source's active call; other numbers are inactive results; x = no result shown. Cut-off read from the data, not from the text of the source, unless noted: active = TR-FRET ratio above about 2000; inactive = the rest.

SMILES | SRC3 TRFRET art | PPARg SRC-1 ag | PPARg SRC2 recr | PPARg SRC3 recr | SRC1 TRFRET art | SRC2 TRFRET art | PPARg SRC2 conf | PPARg SRC1 ag | PPARg SRC3 ag
CN(C)S(=O)(=O)c1ccc(C(=O)Nc2nc(-c3cccs3)cs2)cc1 | x | -5.0 | -2.7 | -1.1 | x | 1736 | x | x | x
C=CCSC1=Nc2sccc2C2=NC(=O)CN12 | x | 12.6 | 23.1* | 10.9 | x | 1562 | 9.0 | 8.4 | 7.3
c1ccc2[nH]c(CSc3ncnc4c3oc3ccccc34)nc2c1 | x | 44.4* | 70.5* | 72.1* | x | 2940* | 43.8* | 30.1* | 29.2*
CC(C)CCSc1nc(N)c(C#N)cc1C#N | x | 10.6 | 16.1 | -1.5 | x | 2957* | x | x | x
CCSC1=NCCN1C(=O)C(C)(C)Oc1ccc(Cl)cc1 | 1561 | 5.2 | 3.0 | -0.2 | 1729 | 1567 | x | x | x
NC(=O)/C(=C\c1cccnc1)NC(=O)c1ccccc1 | 1646 | 0.3 | 5.8 | 1.7 | 2170 | 1374 | x | x | x
Cn1c(=O)cc(SCC(=O)Nc2ccccn2)c2ccccc21 | x | 44.6* | 59.0* | 65.1* | x | 2585* | 33.8* | 23.5* | 26.7*
O=C(Nc1nc2c(s1)CN(Cc1ccccc1)CC2)c1cccc(S(=O)(=O)N2CCc3ccccc32)c1 | x | 36.9* | 15.1 | 38.6* | x | 4126* | 50.0* | 41.1* | 30.0*
Cc1ccccc1OCCOc1ccccc1C=C(C#N)C#N | 2057* | 20.5* | 13.5 | 12.4 | 2244 | 2050* | 20.6 | 16.9 | 12.7
O=C(CSc1nc2ccccc2n1S(=O)(=O)c1ccccc1)N1CCCC1 | 1513 | 0.1 | 0.6 | -1.4 | 1761 | 1545 | x | x | x
O=C(Nc1ccc2oc(-c3ccc(F)cc3)nc2c1)c1ccccc1F | x | 25.3* | 27.8* | 20.6 | x | 2348* | 13.7 | 12.0 | 6.2
O=C1CCCN1CCCNC(=S)Nc1ccc(F)cc1 | 1493 | -4.7 | 0.3 | -1.6 | 1772 | 1370 | x | x | x
CCOc1ccc(N/C=C/C(=O)c2ccc(C)cc2)c([N+](=O)[O-])c1 | x | 24.3* | 13.2 | 18.5 | x | 1659 | 2.7 | 2.1 | -3.9
O=C(COn1nnc2ccccc21)N1CCN(Cc2ccccc2)CC1 | 1644 | 3.5 | 3.8 | 0.6 | 1617 | 1698 | x | x | x
Nc1ccc(O)c2c1C(=O)c1ccccc1C2=O | 2307* | 24.3* | 31.5* | 21.4 | 2546* | 2073* | 17.4 | 11.0 | 9.6
O=[N+]([O-])c1ccc(OCCN2CCNCC2)cc1 | 1641 | 2.2 | 14.2 | 2.5 | 1770 | 1760 | x | x | x
CCC(NC(=O)c1ccccc1NC(=O)c1ccco1)C(=O)NC1CCCCC1 (configuration not stated) | x | 10.6 | 24.9* | 11.7 | x | 2076* | 9.5 | 7.6 | 4.3
Cc1ccc(OCCn2cc(/C=C3\C(=O)NN(c4ccccc4)C3=O)c3ccccc32)cc1 | 1493 | -2.2 | 0.8 | -4.0 | 1900 | 1700 | x | x | x
CCCOC(=O)Nc1cc(OC)ccc1[N+](=O)[O-] | 1723 | 1.4 | -2.5 | 0.4 | 1953 | 1633 | x | x | x
O=C(CSc1nnc2c3ccccc3c3ccccc3c2n1)Nc1ccccc1F | x | -1.3 | 5.3 | 7.6 | x | 1707 | x | x | x
Cc1cc(NS(=O)(=O)c2ccc(Br)s2)no1 | x | 7.5 | 0.7 | -3.6 | x | 1545 | x | x | x
Cc1ccc(-n2c(-c3ccccc3)n[nH]c2=S)cc1 | x | 19.6* | 35.5* | 27.2* | x | 2299* | 35.4* | 27.5* | 25.7*
COc1ccc(/C(O)=C2\C(=O)C(=O)N(c3cc(C)on3)C2c2ccc(OC)c(OC)c2)cc1OC (configuration not stated) | x | 7.6 | 5.5 | -4.2 | x | 1427 | x | x | x
O=C(c1ccc2c(c1)OCO2)N1CCN(c2ccccc2)CC1 | x | 4.4 | 12.8 | 25.7* | x | 1552 | 0.9 | 2.6 | 2.9
Cn1c(=O)cc(SCC(=O)NCC2CCCO2)c2ccccc21 (configuration not stated) | x | 45.3* | 49.3* | 78.1* | x | 2686* | 34.8* | 22.5* | 22.5
SMILES | SRC3 TRFRET art | PPARg SRC-1 ag | PPARg SRC2 recr | PPARg SRC3 recr | SRC1 TRFRET art | SRC2 TRFRET art | PPARg SRC2 conf | PPARg SRC1 ag | PPARg SRC3 ag
Cc1ccc(CN=C2NC(=O)C(CC(=O)NCCc3ccccc3)S2)cc1 (configuration not stated) | 1504 | 8.2 | -1.8 | 0.5 | 1660 | 1476 | x | x | x
COc1ccc(-n2c(SCCC#N)nnc2-c2cc(Cl)ccc2OC)cc1Cl | x | 10.3 | 5.5 | 22.1 | x | 2116* | x | x | x
O=C(CN1C(=O)NC2(CCCc3ccccc32)C1=O)N1CCN(C(=O)c2ccco2)CC1 (configuration not stated) | x | -1.5 | 0.0 | -4.8 | x | 1568 | x | x | x
N#CCCN1CCN(C(=S)c2ccc(-c3ccc(Cl)cc3)o2)CC1 | x | 23.6* | 0.9 | 15.5 | x | 1605 | 31.1* | 27.7* | 18.4
COC(=O)c1cc2c(C)cc3ccc(C)cn3c-2c1C(=O)OC | x | 26.3* | 41.1* | 47.2* | x | 2394* | 12.1 | 8.8 | 4.8
CCCCOC(=O)CNc1n[nH]c(=S)[nH]c1=O | x | 47.9* | 66.2* | 95.1* | x | 2722* | 80.2* | 61.5* | 54.7*
CSc1ccc(/C=C/C(=O)c2ccc(NC(=O)C(C)C)cc2)cc1 | x | -4.8 | 7.9 | 0.3 | x | 1546 | x | x | x
CCN(CC)c1c(-c2ccccc2)c2cc(C)ccc2[nH]c1=O | 1590 | 3.5 | 5.9 | 5.3 | 2033 | 1789 | x | x | x
COc1cccc(C2C3=C(CCCC3=O)Nc3[nH]n(-c4ccccc4)c(=O)c32)c1 (configuration not stated) | 1360 | -1.0 | 9.9 | 7.2 | 1713 | 1591 | x | x | x
CCn1c(=O)cc(SCC(=O)NCc2ccccn2)c2ccccc21 | x | 20.1* | 25.8* | 18.3 | x | 1908 | 26.7* | 16.9 | 17.8
CCn1c(=O)cc(SCC(=O)NCc2ccco2)c2ccccc21 | x | 22.4* | 32.8* | 30.2* | x | 1824 | 27.2* | 18.2 | 15.9
ClCc1csc(-c2ccccc2Cl)n1 | 2168* | 18.9 | 25.4* | 17.4 | 2229 | 2108* | 27.6* | 21.8* | 17.4
CN1c2ccsc2/C(=N/NC(=O)c2c(F)cccc2F)CS1(=O)=O | x | 7.1 | 12.8 | 0.4 | x | 1571 | x | x | x
O=C(c1ccco1)N1CCN(C(=O)c2cc(-c3ccncc3)nc3ccc(Br)cc23)CC1 | x | 8.9 | 4.8 | 15.3 | x | 1679 | x | x | x
Cc1ccc(CNC(=O)Cn2nnc3ccccc3c2=O)cc1 | 1543 | 2.1 | 1.9 | 2.0 | 1588 | 1721 | x | x | x
Cc1sc(NC(=O)CSc2nnc(-c3ccc(F)cc3)o2)c(C#N)c1C | x | 6.7 | -5.6 | 2.2 | x | 1486 | x | x | x
CC(C)(C)NC(=O)c1cccc2c1OC(C)(C)C2 | 1405 | 4.4 | 9.8 | -3.6 | 1794 | 1459 | x | x | x

Screening data: PubChem BioAssay, The Scripps Research Institute Molecular Screening Center
